Rows were chosen to be rich in hits. Some 11% of all compounds tested hit in one or more screens of this group.
HP1b binding inh: inhibitors of HP1-beta chromodomain binding to methylated histone tails | P83916 | AlphaScreen HP1-beta / biotin-H3K9me3 peptide binding | Potency, µM (highest dose often 114 µM), without a hit: at the highest dose activity change, negative = inhibition, hits mostly inhibitors | 390,000 compounds, 0.56% hits | AID 540317; further: nearly all actives have a fitted effect of over 70% in size
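HP1-beta protein (50 nM final) preincubated 30 min at room temperature with biotinylated H3(1-18)K9me3 peptide (50 nM) in PBS pH 7.4, 0.01% Tween-20, then compound added for 30 min. AlphaScreen streptavidin donor/nickel chelate acceptor beads (10 ug/mL final), 30 min dark, luminescence read.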
VDR inhibitor: vitamin D3 receptor (human) inhibition. Potency, µM, inactives show max response, negative = inhibition, actives largely listed as inhibitors. 400,000 compounds, 0.93% hits. P11473. VDR-SRC2-3 peptide fluorescence polarization, 2 h. AID 504847; further: on the % scale 0 is the no-effect control and ±100 the full control effect
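FP read-out; VDR + SRC2-3 coactivator peptide; 23 nl compound by pintool; 2 h RT incubation; reagents held at 4 deg C, protected from light.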
PLK1 PBD block: PLK1 (human) polo-box domain binding inhibition; P53350; Potency, µM, for inactives: max response, negative = inhibition, usual class: inhibitors; 360,000 compounds, 2.8% hits; Plk1 PBD binding of FITC phosphopeptide, fluorescence polarization; further: series mostly up to about 57 µM; on the % scale 0 is the no-effect control and ±100 the full control effect; nearly all actives have a fitted effect of over 65% in size
JMJD2A Tudor inh: JMJD2A Tudor domain (human) inhibition; AID 504339; AlphaScreen JMJD2A-Tudor / H3K4me3 peptide binding; 390,000 compounds, 4.4% hits; Potency, µM (titrated, usually from 114 µM), for the others: top-dose activity change, negative = inhibition, most hits filed as inhibitors; further: on the % scale 0 is the no-effect control and ±100 the full control effect; nearly all actives have a fitted effect of over 50% in size
Target sequence (O75164 whole entry, looked up, the tested form may be a part): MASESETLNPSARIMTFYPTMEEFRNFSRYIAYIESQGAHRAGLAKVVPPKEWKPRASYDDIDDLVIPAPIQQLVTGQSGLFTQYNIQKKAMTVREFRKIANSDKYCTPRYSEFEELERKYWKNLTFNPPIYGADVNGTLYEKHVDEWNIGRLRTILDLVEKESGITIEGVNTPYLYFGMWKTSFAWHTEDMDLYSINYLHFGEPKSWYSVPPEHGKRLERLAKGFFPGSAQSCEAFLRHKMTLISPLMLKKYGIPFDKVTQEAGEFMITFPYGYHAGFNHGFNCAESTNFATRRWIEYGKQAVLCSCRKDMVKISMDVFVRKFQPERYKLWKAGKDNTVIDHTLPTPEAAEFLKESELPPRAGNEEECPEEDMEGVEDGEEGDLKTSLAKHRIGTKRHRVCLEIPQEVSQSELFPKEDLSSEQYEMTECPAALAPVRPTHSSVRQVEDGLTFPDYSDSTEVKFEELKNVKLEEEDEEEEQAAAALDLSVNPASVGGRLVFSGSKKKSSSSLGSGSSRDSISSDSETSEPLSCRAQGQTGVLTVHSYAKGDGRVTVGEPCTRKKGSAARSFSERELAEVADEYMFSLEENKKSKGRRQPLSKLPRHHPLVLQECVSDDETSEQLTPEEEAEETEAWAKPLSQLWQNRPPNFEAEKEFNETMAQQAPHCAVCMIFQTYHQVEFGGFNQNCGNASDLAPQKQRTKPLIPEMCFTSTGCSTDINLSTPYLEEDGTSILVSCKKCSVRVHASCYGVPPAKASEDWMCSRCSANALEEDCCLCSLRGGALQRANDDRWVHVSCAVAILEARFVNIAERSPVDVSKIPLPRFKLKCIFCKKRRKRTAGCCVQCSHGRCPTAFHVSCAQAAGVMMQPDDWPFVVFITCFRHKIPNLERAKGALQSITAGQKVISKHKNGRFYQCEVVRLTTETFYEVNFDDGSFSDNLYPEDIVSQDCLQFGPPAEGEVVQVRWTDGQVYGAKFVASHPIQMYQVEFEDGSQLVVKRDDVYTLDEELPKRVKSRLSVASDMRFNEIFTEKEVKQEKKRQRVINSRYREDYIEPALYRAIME
G9a inh: G9a (human) methyltransferase inhibition. G9a H3K9 monomethylation, AlphaScreen, 2 h. Potency, µM (titrated, usually from 102 µM), inactives show top-dose activity, negative = inhibition, hits mostly inhibitors. 350,000 compounds, 8.8% hits. AID 504332; further: on the % scale 0 is the no-effect control and ±100 the full control effect; nearly all actives have a fitted effect of over 75% in size
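Methyltransferase reactions run at room temperature for 2 h (20 nM enzyme, 500 nM biotin-H3K9 peptide, 20 uM SAM) after a 15 min compound preincubation; product detected by AlphaScreen beads and anti-H3K9me1 antibody.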
BAZ2B inh: inhibitors of human BAZ2B bromodomain. Q9UIF8. AlphaScreen BAZ2B-H3K14Ac peptide displacement. Potency, µM (series often up to 114 µM), for inactives: at the top dose activity change, negative = inhibition, usual class: inhibitors. 360,000 compounds, 4.4% hits; further: on the % scale 0 is the no-effect control and ±100 the full control effect; nearly all actives have a fitted effect of over 60% in size
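Protein-peptide AlphaScreen: BAZ2B 50 nM, b-H3K14Ac 50 nM, 1x PBS pH 7.4 + 0.01% Tween-20. Preincubation 30 min RT; cpd 30 min RT (top 110 uM); beads 20 min RT, light-protected.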
The depositor's hits bear a star; ? = inconclusive; · = no result given; [ ] = remark or other dose. The call rests on the fitted dose curve; in most records, active means well fitted curve in the direction sought with a large enough effect; inconclusive means small, poorly fitted or top-dose-only effect, or another doubt; inactive means no such curve, though single readings can be large; an effect the other way counts as inactive or inconclusive. Potency means the concentration at half of the fitted maximal effect.

SMILES | HP1b binding inh | VDR inhibitor | PLK1 PBD block | JMJD2A Tudor inh | G9a inh | BAZ2B inh
COc1cccc(/C=N/n2c(C3CCCCC3)n[nH]c2=S)c1O | 16% | 7% | -7% | 25µM* | 2.5µM* | -32%
CCc1cccc(OCCCCN(CC)CC)c1 | -38% | -4% | -1% | 3.5µM* | -9%[12.7 µM] | ?
O=C(CSc1nncs1)Nc1ccc2[nH]c(=O)[nH]c2c1 | 31% | 1% | 1% | -15% | 11µM* | 0%
CC1=C(c2ccc(Cl)cc2)[N+](=O)C(C)(C)N1[O-] | -11% | -7% | 12µM* | -26% | 50µM* | -2%
O=C(NNc1ccc([N+](=O)[O-])cc1)c1ccccc1F | 13% | 16% | -11% | -26% | 35µM* | -38%
Cc1ccccc1COC(=O)CCC1=NS(=O)(=O)c2ccccc2N1 | 37% | -5% | -4% | -19% | · | -4%
O=C(OCC#CCSc1nnc(-c2cccc3ccccc23)o1)c1ccc(Cl)c(C(F)(F)F)c1 | · | · | · | 22% | · | ·
COc1cccc(C2C(C#N)=C(NC(=O)CCc3ccccc3)Oc3ccc4ccccc4c32)c1 (stereo unspecified) | · | · | · | -24% | · | ·
COC(=O)Cn1c(C(O)c2ccccc2)nc2ccccc21 (stereo unspecified) | 27% | -8% | 3% | 10% | 3% | 7%
COc1ccc(/C=N/NC(=O)c2ccc(Br)cc2)c(OC)c1 | 30% | 24% | -5% | -14% | 14% | -15%
CC(=O)N1c2ccc(S(=O)(=O)NCCC(=O)Nc3ccc(OC(F)(F)F)cc3)cc2CC1C (stereo unspecified) | 22% | ? | 6.7µM* | ? | 8%[59 µM] | -3%
Cc1ccnc(NC(=O)Cc2ccc([N+](=O)[O-])cc2)c1 | 33% | 2% | -17% | -3% | · | 50µM*
CSc1ccccc1NC(=O)CN(C)C(C)C(=O)NCc1ccc2c(c1)OCO2 (stereo unspecified) | ? | -26% | -9% | 5µM* | · | ·
Cc1ccc2cc3cc(C(=O)N4CC(C)CC(C)C4)oc3nc2c1 (stereo unspecified) | 7% | -3% | 13µM* | -27%[11.4 µM] | 3%[59 µM] | 10%
CCC(C)NCCOc1ccccc1C (stereo unspecified) | ? | 12% | -5% | 3.2µM* | 2.8µM* | 50µM*
O=C(N/N=C/c1ccccc1)c1ccc(NC(=O)c2ccc(F)cc2)cc1 | 16% | -25% | 3% | 0% | -44% | -3%
O=Cc1ccc2noc(-c3ccc(F)cc3)c2c1 | -5% | -4% | 24µM* | -9% | 0%[12.7 µM] | 2%
CCOC(=O)c1c(NC(=S)NCCc2ccccc2)sc2c1CC(C(C)C)OC2 (stereo unspecified) | 5% | -13% | -10% | -16% | 27%[59 µM] | 6%
Cc1ccccc1NC(=O)CSC1=Nc2ccccc2C2=NC(Cc3ccccc3)C(=O)N12 (stereo unspecified) | 29% | 2% | · | -3% | 0%[12.7 µM] | -15%
COc1ccc(-n2nnnc2SCC(=O)NCCc2ccccc2)cc1 | 14% | 6% | · | -11% | 4%[59 µM] | -8%
Cc1ccc(S(=O)(=O)N2[C@@H](c3ccc(C#N)cc3)C(C(=O)O)=C[C@H]2CC2CCCC2)cc1 | 44% | ? | 30µM* | -21% | · | ·
COc1cc(OC)cc(C(=O)N2CCC(c3ccncc3)CC2)c1 | 36% | 9% | · | 4% | -6%[59 µM] | 0%
COC(=O)c1ccccc1NC(=O)C1=C(C)C(=O)OC12CCCCCC2 | 35% | 5% | · | 17% | 10%[59 µM] | 25%
CC(C)(C)N=Cc1cc(-c2ccccc2)sc1O | ? | -13% | -7% | -13% | -8%[12.7 µM] | -10%
COc1cccc(OCCOCCNCCO)c1 | · | · | · | · | 3% | 1%
SMILES | HP1b binding inh | VDR inhibitor | PLK1 PBD block | JMJD2A Tudor inh | G9a inh | BAZ2B inh
Cn1c(N)c(C(=O)COC(=O)COc2cc(Cl)c(Cl)cc2Cl)c(=O)n(C)c1=O | 19%[57 µM] | -1% | -5% | -6% | · | ·
CCOc1ccccc1NC(=O)C(=O)NCCC1=CCCCC1 | -3% | -3% | 27µM* | ? | -4% | -2%
Cc1nc(SC2CC(=O)N(c3ccccc3)C2=O)n[nH]1 (stereo unspecified) | ? | -1% | 30µM* | ? | · | ?
CC(C)(C)C(=O)OCc1cc(=O)n2nc(C3CCCCC3)sc2n1 | -20% | -4% | · | -22% | 13%[59 µM] | -12%
Cc1ccc(S(=O)(=O)N2CCCCC2)cc1NC(=O)CSc1nnc(C2CC2)n1C | 25% | ? | -14% | -15% | · | ·
CC(=O)c1ccc(N2CCN(S(=O)(=O)c3ccc4c(c3)CC(=O)N4)CC2)cc1 | 44% | 12% | -12% | -29%[229 µM] | · | 1%
CN(C)c1ccc(C(CNS(=O)(=O)c2ccc([N+](=O)[O-])cc2)N2CCCC2)cc1 (stereo unspecified) | ? | 8% | 2% | 45µM* | 45µM* | 6%
O=S(=O)(c1cccc2nsnc12)N1CCN(c2ccccc2F)CC1 | ? | 1% | 24µM* | 50µM* | · | ?
CC1(C)CC(=O)C(C(C#Cc2ccccc2)C2=C(O)CC(C)(C)CC2=O)=C(O)C1 | 28% | 22µM* | 4.2µM* | -6% | 13µM* | ?
C[C@@H]1[C@@H](Sc2ccccc2)CC(=O)O[C@@H]1c1ccc(-c2ccccc2)cc1 | 90% | 4% | -1% | 15% | · | ·
COc1ccc2nc(N3CCCC3)[nH]c2c1 | 26% | 3% | -7% | -19% | 5.6µM* | 3%
C/C(=N\Nc1nc(C)cc(=O)[nH]1)C1CC1 | 41% | -5% | 2% | 18µM* | 7.9µM* | 16%
CCOc1ccccc1C(=O)OCC(=O)NCCNC(=O)COC(=O)c1ccccc1OCC | 31% | 9% | -10% | -2% | · | ?
CCOC(=O)C1CCCN(CC(O)COCc2ccc3c(c2)OCO3)C1 (stereo unspecified) | ? | 0% | -12% | 1µM* | 11µM* | 56µM*
O=C(CSc1nccc(=O)[nH]1)NN(c1ccccc1)c1ccccc1 | 27% | 11% | -2% | 5% | 4% | -19%
CCn1cc(C(=O)NCc2cccnc2)c2cc(OC)c(OC)cc2c1=O | 19% | -26% | -6% | -23% | 11µM* | 9%
C#CCOCCOCCOCCNc1nc(N2CCOCC2)nc(N2CCN(C(=O)[C@H]([C@@H](C)CC)n3cc([C@@H](N)CC(C)C)nn3)CC2)n1 | 31% | -15% | -14% | -19% | 11%[12.7 µM] | -9%
